Source: PubChem
TAG inh – reduces triacylglycerol accumulation in H9c2 cells | Nile Red lipid (TAG) fluorescence; cells loaded with 200 µM oleic acid | inhibition, % at 12.5 µM | 0.66% of 230,000 active | AID 651582;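 active = pattern-corrected inhibition of lipid staining of at least 50% with the nuclear-stain viability signal not falling by more than 50%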;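 note: 0% = DMSO wells and 100% = triacsin C control wells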
CHT PAM – allosterically activates the human high affinity choline transporter. Q9GZV3. CHT-expressing cells, membrane potential dye, choline EC20; hits give high values; LV-AA mutant CHT in HEK293 cells. B-score at 10 µM. 0.49% of 310,000 active. AID 488977;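 active = initial fluorescence not abnormally high and integrated response B-score, plate-corrected, over 3 SD above library mean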
CHT block – inhibitors of human choline transporter CHT; Q9GZV3; CHT-expressing cells, membrane potential dye, choline response; hits give low values; B-score at 10 µM; 0.86% of 310,000 active;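 active = B-score over 3 SD under the library average, and starting fluorescence ratio not unusually high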;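 note: choline stimulus applied at its EC90 after an EC20 pre-addition; B-score computed on integrated fluorescence ratio after choline addition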
Kir21 inh – blocks the mouse Kir2.1 inward-rectifier potassium channel | P35561 | B-score at 10 µM | AID 1672 | 0.85% of 310,000 active | HEK293-Kir2.1, FluxOR thallium flux fluorescence; hits give low values;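 active = fluorescence ratio B-score at or below minus 3 SD of library scores, with starting-brightness B-score within 2 SD, cut at about -4.2 in these data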;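 note: channel flux triggered by added potassium and thallium sulfate stimulus; B-score of peak minus minimum fluorescence over baseline after thallium stimulus; more negative B-score means stronger Kir2.1 block with less thallium influx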
Target sequence (P35561 whole entry, looked up): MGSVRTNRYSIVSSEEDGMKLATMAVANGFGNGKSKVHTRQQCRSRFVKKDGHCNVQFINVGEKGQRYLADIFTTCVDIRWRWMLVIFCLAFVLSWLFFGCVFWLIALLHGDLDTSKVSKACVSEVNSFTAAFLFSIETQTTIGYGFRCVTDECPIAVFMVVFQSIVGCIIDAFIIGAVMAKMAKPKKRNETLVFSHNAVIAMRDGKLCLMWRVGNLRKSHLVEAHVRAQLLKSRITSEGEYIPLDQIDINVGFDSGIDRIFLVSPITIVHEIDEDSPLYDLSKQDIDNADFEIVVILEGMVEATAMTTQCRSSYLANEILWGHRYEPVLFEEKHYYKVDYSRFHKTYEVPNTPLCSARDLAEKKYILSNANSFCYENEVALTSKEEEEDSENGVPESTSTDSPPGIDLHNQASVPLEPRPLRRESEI
H9c2 TAG conf – triacylglycerol accumulation inhibition, confirmation. H9c2 lipid accumulation, Nile Red fluorescence; cells loaded with 200 µM oleic acid. 71% of 990 active. AID 651629. shares compounds with TAG inh. inhibition, % at 12.5 µM;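 active = mean inhibition across replicates of 40% or more; inactive = mean inhibition below 40%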;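 note: plate controls were DMSO only wells for no effect and Triacsin C treated wells for full effect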
Numbers without * were called inactive; i = inactive; . = not tested or not shown. Hits are enriched below; roughly 2% of the tested compounds scored in any of these assays.

SMILES | TAG inh | CHT PAM | CHT block | Kir21 inh | H9c2 TAG conf
CC(C)C[C@H]1C(=O)N2CCC[C@H]2[C@]2(O)O[C@](NC(=O)[C@@H]3C=C4c5cccc6[nH]c(Br)c(c56)CC4N(C)C3)(C(C)C)C(=O)N12 (some centres not stated) | 62* | i | i | 1.6 | 92*
COc1ccc2nc(NC(=O)c3ccc([N+](=O)[O-])o3)sc2c1 | . | i | i | 0.26 | .
Cc1ccc(CNC(=O)c2ccc(N3CCC4(CC3)CC(c3ccccc3)=NO4)c(NC(=O)c3ccc(Br)cc3)c2)cc1 | 55* | i | i | 0.02 | 56*
C/C(=N\NC(=O)CCn1nnc2ccccc21)c1cccs1 | -13 | i | i | 2.1 | .
C=CCC[C@H](Cc1ccc(F)cc1)C(=O)OC[C@@H](NC(=O)[C@@H](CC=C)CC(=O)N(CCO)Cc1ccccc1)C(C)(C)C | 87* | . | . | . | 93*
COCCn1cnnc1SCC(=O)Nc1ccc(N2CCCCC2)cc1 | -6 | . | . | . | .
CC1CC(C)CN(CC(=O)NNC(=O)COc2ccc(Cl)cc2)C1 (configuration not stated) | 0 | . | . | . | .
NC(Cc1ccc(Cl)cc1)c1csc(NC(=O)NCCc2ccccc2)n1 (configuration not stated) | 74* | . | . | . | 42*
Cc1ccc(C(C)C)c(OCCCN2C(=O)NC(C)(C)C2=O)c1 | . | i | i | -2.5 | .
O=C(c1cnn2c1NC(c1ccc(Br)cc1)CC2C(F)(F)F)N1CCN(C23CC4CC(CC(C4)C2)C3)CC1 (configuration not stated) | 54* | i | i | -0.09 | 55*
COc1ccc(OC)c(N(CCN2C(=O)c3ccccc3C2=O)C(=O)CCl)c1 | 52* | . | . | . | 53*
CC1CC2(C)Oc3ccccc3CC2C(C)C1CNCCCN(C)C (configuration not stated) | 82* | i | i | -3.8 | 44*
O=c1cc(N2CCN(c3cccc(Cl)c3)CC2)[nH]c(=O)n1C1CCCCC1 | 69* | i | i | 0.39 | 58*
CCOc1[nH]n(-c2ccccc2)c(=O)c1C=NCc1cccnc1 | . | i | i | 1.2 | .
Cc1[nH]c2ccccc2c1C(c1ccccn1)N1CCCC1 (configuration not stated) | -6 | i | i | -0.94 | .
O=C(Nc1ccc([N+](=O)[O-])cn1)c1cc(-c2cccc(Cl)c2)nc2ccccc12 | 68* | i | i | -0.13 | 52*
O=C(CN1CCCc2ccccc21)Nc1ccc(F)cc1[N+](=O)[O-] | -7 | i | i | -1.1 | .
CN(C)C=Nc1c(C(=O)c2ccccc2)sc2nccc(N(C)C)c12 | 12 | i | i | 0.16 | .
O=C(Nc1cccc(-c2csc(Nc3ccc(Cl)cc3)n2)c1)c1cccc(C(F)(F)F)c1 | 54* | i | i | -0.03 | 65*
COc1ccc(OC)c(NC(=S)NCC(c2cccnc2)N2CCOCC2)c1 (configuration not stated) | . | i | i | 0.97 | .
Cc1cc(N2CCC(C)CC2)c(F)cc1[N+](=O)[O-] | . | i | i | 0.19 | .
CCn1cc(CN2CCC(C(=O)Nc3ccc(Oc4cccnc4)cc3)CC2)cn1 | 8 | i | i | -0.31 | .
CCCCCC(=O)Nc1nc(C)c(-c2csc(Nc3cc(OC)ccc3OC)n2)s1 | 59* | i | i | 0.19 | 75*
CCOc1ccc(CC2c3cc(OCC)c(OCC)cc3CCN2C(=O)c2cc(OC)c(OC)c(OC)c2)cc1OCC (configuration not stated) | 62* | i | i | 0.14 | 36
C[C@@H]1CN([C@H](C)CO)C(=O)c2c(c3ccccc3n2C)-c2ccccc2CO[C@H]1CN(C)Cc1ccc(Oc2ccccc2)cc1 | 59* | . | . | . | 74*
CCCCc1ccc(N=N/C(C(=O)Nc2cc(OC)c(NC(C)=O)cc2OC)=C(/C)O)cc1 | 55* | i | i | -0.85 | 68*
Nc1ccc2c(c1)C(=O)Cc1ccccc1S2 | . | i | i | 0.92 | .
NC(=O)CCCn1c(C(=O)c2ccc(Cl)cc2)c2ccc([N+](=O)[O-])cc2[n+]1[O-] | 4 | i | i | 1.4 | .
CNC(=O)c1ccc(-c2sc3nc(N4CCOCC4)c4c(c3c2N)CCCC4)o1 | 51* | i | i | 0.67 | 74*
